From PubChem BioAssay AID1159580 (chemical genetic matrix, 2015)
“And” between values parts separate entries of the source, which are not always exact repeats. Equal values may be shown once. About 2,000 (36%) of roughly 5,500 compounds were called active. Inconclusive results (about 18%) are left out. Rule as the data show it: active = normalized growth mostly below about 0.91 (no sharp cut-off); inconclusive = no clear call, values can overlap the other calls; inactive = mostly above about 0.92. The list shows a part of the results.

Test: chemical genetic growth profiling, strain panel (AID 1159580);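 also: tested at 20 µM; growth read once vehicle control cultures reached saturation at 30 °C; 1 = growth at the plate median or of vehicle wells; lower values mean less growth of the strain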
Details: S. cerevisiae deletion strains, growth OD

Measured: normalized growth

CCN1CCCC(OC(=O)C(c2ccccc2)c2ccccc2)C1 (stereo not drawn)
inactive: locus YAL021C, strain ccr4, stronger effect = lower value 0.978 | locus YAL026C, strain drs2, stronger effect = lower value 0.99 | locus YAL030W, strain snc1, stronger effect = lower value 0.989 | locus YBL061C, strain skt5, stronger effect = lower value 0.982 | locus YBR009C, strain hhf1, stronger effect = lower value 0.992 | locus YBR021W, strain FUR4, stronger effect = lower value 1.03 | locus YBR023C, strain chs3, stronger effect = lower value 0.973 | locus YBR171W, strain sec66, stronger effect = lower value 0.99 | locus YBR229C, strain ROT2, stronger effect = lower value 1.01 | locus YBR231C, strain swc5, stronger effect = lower value 0.989 | locus YBR279W, strain paf1, stronger effect = lower value 0.998 | locus YCL011C, strain gbp2, stronger effect = lower value 1 | locus YCL016C, strain dcc1, stronger effect = lower value 0.973 | locus YCL029C, strain bik1, stronger effect = lower value 1.01 | locus YCL061C, strain MRC1, stronger effect = lower value 0.989 | locus YCL069W, strain vba3, stronger effect = lower value 0.989 | locus YCR088W, strain abp1, stronger effect = lower value 0.978 | locus YDL005C, strain med2, stronger effect = lower value 0.982 | locus YDL035C, strain GPR1, stronger effect = lower value 1.03 | locus YDL040C, strain nat1, stronger effect = lower value 0.98 | locus YDL074C, strain BRE1, stronger effect = lower value 1.01 | locus YDL101C, strain DUN1, stronger effect = lower value 1.01 | locus YDL134C, strain PPH21, stronger effect = lower value 1.02 | locus YDL185W, strain tfp1, stronger effect = lower value 1.01 | locus YDL192W, strain arf1, stronger effect = lower value 1.01 | locus YDR001C, strain nth1, stronger effect = lower value 0.975 | locus YDR069C, strain doa4, stronger effect = lower value 1 | locus YDR101C, strain arx1, stronger effect = lower value 0.992 | locus YDR137W, strain rgp1, stronger effect = lower value 1.01 | locus YDR159W, strain sac3, stronger effect = lower value 0.989 | locus YDR162C, strain NBP2, stronger effect = lower value 1.01 | locus YDR195W, strain ref2 0.963 | locus YDR297W, strain sur2, stronger effect = lower value 0.993 | locus YDR318W, strain mcm21, stronger effect = lower value 1.01 | locus YDR334W, strain swr1, stronger effect = lower value 0.958 | locus YDR335W, strain msn5, stronger effect = lower value 0.963 | locus YDR388W, stronger effect = lower value 1.01 | locus YDR392W, strain spt3, stronger effect = lower value 0.975 | locus YDR502C, strain sam2, stronger effect = lower value 0.999 | locus YEL003W, strain gim4, stronger effect = lower value 0.978 | locus YEL037C, strain rad23, stronger effect = lower value 0.978 | locus YEL061C, strain CIN8 (second series), stronger effect = lower value 0.999 | locus YEL061C, strain CIN8, stronger effect = lower value 1.01 | locus YER015W, strain faa2, stronger effect = lower value 0.974 | locus YER016W, strain bim1, stronger effect = lower value 0.986 | locus YER110C, stronger effect = lower value 1.01 | locus YER111C, strain swi4, stronger effect = lower value 0.978 | locus YER155C, strain BEM2 (second series), stronger effect = lower value 1 | locus YER155C, strain BEM2, stronger effect = lower value 1.01 | locus YER167W, strain BCK2, stronger effect = lower value 1.01 | locus YFR010W, strain ubp6, stronger effect = lower value 0.99 | locus YGL078C, strain dbp3, stronger effect = lower value 1 | locus YGL086W, strain mad1, stronger effect = lower value 1.01 | locus YGL167C, strain pmr1, stronger effect = lower value 0.981 | locus YGL173C, strain kem1, stronger effect = lower value 0.982 | locus YGL227W, strain vid30, stronger effect = lower value 0.997 | locus YGL240W, strain doc1, stronger effect = lower value 0.994 | locus YGL248W, strain PDE1, stronger effect = lower value 1.01 | locus YGL253W, strain hxk2, stronger effect = lower value 0.991 | locus YGR135W, strain pre9, stronger effect = lower value 1 | locus YGR229C, strain SMI1, stronger effect = lower value 1.01 | locus YGR252W, strain gcn5, stronger effect = lower value 0.998 | locus YHR013C, strain ard1, stronger effect = lower value 0.96 | locus YHR027C, strain rpn1, stronger effect = lower value 0.986 | locus YHR030C, strain SLT2, stronger effect = lower value 1.01 and 0.993 | locus YHR079C, strain IRE1 (second series), stronger effect = lower value 1.01 | locus YHR079C, strain IRE1, stronger effect = lower value 0.978 | locus YHR094C, strain hxt1, stronger effect = lower value 1.01 | locus YHR129C, strain ARP1, stronger effect = lower value 1 | locus YHR142W, strain chs7, stronger effect = lower value 0.978 | locus YHR200W, strain rpn10, stronger effect = lower value 1 | locus YIL066C, strain RNR3, stronger effect = lower value 1.01 | locus YIL073C, strain SPO22, stronger effect = lower value 1.08 | locus YIL125W, strain kgd1, stronger effect = lower value 1 | locus YIR030C, strain dcg1, stronger effect = lower value 1.01 | locus YJL092W, strain hpr5, stronger effect = lower value 0.973 | locus YJL095W, strain BCK1 (second series), stronger effect = lower value 0.994 | locus YJL095W, strain BCK1, stronger effect = lower value 0.987 and 0.977 | locus YJL115W, strain asf1, stronger effect = lower value 0.977 | locus YJL129C, strain trk1, stronger effect = lower value 0.964 | locus YJL134W, strain LCB3, stronger effect = lower value 1.01 | locus YJL154C, strain vps35, stronger effect = lower value 0.976 | locus YJL164C, strain tpk1, stronger effect = lower value 1 | locus YJL166W, strain qcr8, stronger effect = lower value 0.982 | locus YJL168C, strain set2, stronger effect = lower value 1.01 | locus YJL187C, strain SWE1 (second series), stronger effect = lower value 1 | locus YJR043C, strain POL32, stronger effect = lower value 1.04 | locus YJR066W, strain TOR1, stronger effect = lower value 0.955
